This is an account of results in PubChem BioAssay (Tox21).

Where “and” joins values, the source holds several entries; their conditions need not be identical. Equal entries are not always repeated. Results filed as inconclusive are left out. A structure can be active in one record and inactive in another. Calls of active or inactive are those of the source. Unless noted, calls come from the whole dose curve; as a rule, active = well fitted curve in the direction sought with a large enough effect in the repeat runs; inconclusive = weak or mixed curves; inactive = no such curve, though single readings can be large; an effect the other way counts as inactive or inconclusive.

The nature of experiment [1]: qHTS assay to identify small molecule antagonists of the estrogen receptor alpha (ER-alpha) signaling pathway using the BG1 cell line in the presence of 0.1 nM 17-beta-estradiol - cell viability counter screen (AID 1259241). Note: nearly all actives have a fitted effect of over 40% in size. In outline: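 Live-cell protease activity (CellTiter-Fluor fluorescence, 30 min) was read in the same wells after VM7Luc4E2 cells had been exposed to compounds with 0.1 nM 17beta-estradiol for 22 hr at 37C.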
(In general: qHTS replaces the single test concentration by a dilution series.)

Experiment [2] can be described thus: qHTS assay to identify small molecule antagonists of the androgen receptor (AR) signaling pathway using the MDA cell line in the presence of 0.5 nM R1881 - cell viability counter screen (AID 1259242). Note: nearly all actives have a fitted effect of over 45% in size. In outline: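 Fluorescence from CellTiter-Fluor, which reports protease activity of live cells, was read 30 min after reagent addition to MDA-kb2 cells that had been incubated 16 hr with compound and 0.5 nM R1881.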

Experiment [3] has as its target Estrogen receptor (Homo sapiens) (UniProt P03372). Put plainly: qHTS assay to identify small molecule antagonists of the estrogen receptor alpha (ER-alpha) signaling pathway using the BG1 cell line in the presence of 0.1 nM 17-beta-estradiol (AID 1259244). Note: nearly all actives have a fitted effect of over 50% in size. In outline:
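Quantitative high-throughput screen in VM7Luc4E2 cells: compound plus 0.1 nM E2 (final), 22 h, 37C, 5% CO2; ONE-Glo added, 30 min room temperature, luminescence measured.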

Experiment [4] in a line: qHTS assay to identify small molecule phospholipidosis (PLD) inducers (AID 1259344; active = well fitted curve in the direction sought with a large enough effect; an effect the other way counts as inactive or inconclusive). In outline:
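Phospholipidosis is scored by imaging LipidTOX-stained pits in HepG2 cells exposed to compound for 24 h at 37 C; pit counts and integrated intensities per well and per cell serve as outputs.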

Experiment [5] is described as follows: qHTS assay to identify small molecule HDAC inhibitors (AID 1259364). For activity change, negative = inhibition: top concentration of the series differs between compounds. Note: nearly all actives have a fitted effect of over 45% in size. Note: potency is the fitted concentration of half-maximal effect. In outline:
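Endogenous HDAC class I/II activity was measured in wild-type HCT-116 cells by HDAC-Glo luminescence after 2 h compound treatment.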

A short description of experiment [6]: qHTS assay to identify small molecule HDAC inhibitors - cell viability counter screen (AID 1259365). Note: series mostly up to about 92 µM; nearly all actives have a fitted effect of over 50% in size. The method in brief: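 HCT-116 (wild type), 1,500 cells/well, overnight 37C/5% CO2; compound in DMSO 2hr; CellTiter-Glo 30min RT; luminescence read.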
The nature of experiment [7]: qHTS assay to identify small molecule agonists of the sonic hedgehog signaling (Shh) pathway - cell viability counter screen (AID 1259366). Note: nearly all actives have a fitted effect of over 50% in size. The method in brief:
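CellTiter-Fluor fluorescence read-out, 1 hr at 37C, added after 23hr compound exposure. Cells: 3T3 Gli1-Luc, an NIH/3T3 clone with stably integrated Gli1-Luc reporter, plated 4hr before compound.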

Experiment [8] is described as follows: qHTS assay to identify small molecule antagonists of the sonic hedgehog signaling (Shh) pathway - cell viability counter screen (AID 1259367). Note: nearly all actives have a fitted effect of over 55% in size. Note: potency is the fitted concentration of half-maximal effect. In outline: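 Cells: 3T3 Gli1-Luc, 2,000/well, 4 hr pre-incubation. Compounds in DMSO, then conditioned medium. Incubation 24 hr, 37C, 5% CO2. CellTiter-Fluor at 23 hr, 1 hr, fluorescence.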
Experiment [9] can be described thus: qHTS assay to identify small molecule agonists of the sonic hedgehog signaling (Shh) pathway (AID 1259368; calls by dose curve; note: nearly all actives have a fitted effect of over 15% in size; note: potency is the fitted concentration of half-maximal effect;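 for activity change: NIH/3T3-derived 3T3Gli1-Luc cells carrying a stable Gli1-driven firefly luciferase reporter; series mostly up to about 92 µM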). The method in brief:
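Luminescent signal was taken as a measure of Gli1-controlled luciferase expression in stably transfected NIH/3T3-derived cells that had been treated for 24 hr with compounds delivered in DMSO.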

Experiment [10] has as its target Androgen receptor (Homo sapiens) (UniProt P10275). Put plainly: qHTS assay to identify small molecule antagonists of the androgen receptor (AR) signaling pathway using the MDA cell line in the presence of 0.5 nM R1881 (AID 1259243). Note: nearly all actives have a fitted effect of over 50% in size. In outline:
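Inhibition of R1881 (0.5 nM final) induced reporter signal was measured in human MDA-kb2 cells; note the MMTV promoter also responds to GR. Exposure lasted 16 hr at 37C.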
% is set by controls: 0 for no effect and ±100 for the full control effect.

Chain of Androgen receptor (Homo sapiens) (P10275 whole entry, looked up): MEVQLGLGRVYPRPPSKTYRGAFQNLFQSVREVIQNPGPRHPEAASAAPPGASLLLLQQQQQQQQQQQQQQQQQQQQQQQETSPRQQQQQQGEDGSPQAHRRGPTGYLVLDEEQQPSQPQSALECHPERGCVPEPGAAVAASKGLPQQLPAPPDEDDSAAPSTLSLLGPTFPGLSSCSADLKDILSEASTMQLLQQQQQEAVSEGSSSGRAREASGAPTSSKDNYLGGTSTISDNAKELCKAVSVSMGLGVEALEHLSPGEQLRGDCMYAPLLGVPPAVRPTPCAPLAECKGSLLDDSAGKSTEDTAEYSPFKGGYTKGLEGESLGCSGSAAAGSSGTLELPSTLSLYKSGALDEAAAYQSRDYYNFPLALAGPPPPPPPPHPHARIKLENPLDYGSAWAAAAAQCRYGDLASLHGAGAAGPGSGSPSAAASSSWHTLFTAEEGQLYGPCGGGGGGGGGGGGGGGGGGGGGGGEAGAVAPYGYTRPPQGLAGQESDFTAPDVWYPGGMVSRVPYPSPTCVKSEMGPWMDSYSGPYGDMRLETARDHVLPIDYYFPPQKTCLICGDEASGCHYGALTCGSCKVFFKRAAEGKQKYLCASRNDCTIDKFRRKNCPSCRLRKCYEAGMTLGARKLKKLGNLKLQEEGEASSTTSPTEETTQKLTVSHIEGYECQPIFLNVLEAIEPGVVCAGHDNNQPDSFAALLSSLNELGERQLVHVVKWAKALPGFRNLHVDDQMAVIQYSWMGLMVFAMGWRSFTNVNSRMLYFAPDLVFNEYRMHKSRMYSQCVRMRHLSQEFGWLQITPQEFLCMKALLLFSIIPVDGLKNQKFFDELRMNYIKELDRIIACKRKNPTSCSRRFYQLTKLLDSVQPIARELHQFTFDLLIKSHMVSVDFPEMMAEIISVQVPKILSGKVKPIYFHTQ
Chain of Estrogen receptor (Homo sapiens) (P03372 whole entry, looked up): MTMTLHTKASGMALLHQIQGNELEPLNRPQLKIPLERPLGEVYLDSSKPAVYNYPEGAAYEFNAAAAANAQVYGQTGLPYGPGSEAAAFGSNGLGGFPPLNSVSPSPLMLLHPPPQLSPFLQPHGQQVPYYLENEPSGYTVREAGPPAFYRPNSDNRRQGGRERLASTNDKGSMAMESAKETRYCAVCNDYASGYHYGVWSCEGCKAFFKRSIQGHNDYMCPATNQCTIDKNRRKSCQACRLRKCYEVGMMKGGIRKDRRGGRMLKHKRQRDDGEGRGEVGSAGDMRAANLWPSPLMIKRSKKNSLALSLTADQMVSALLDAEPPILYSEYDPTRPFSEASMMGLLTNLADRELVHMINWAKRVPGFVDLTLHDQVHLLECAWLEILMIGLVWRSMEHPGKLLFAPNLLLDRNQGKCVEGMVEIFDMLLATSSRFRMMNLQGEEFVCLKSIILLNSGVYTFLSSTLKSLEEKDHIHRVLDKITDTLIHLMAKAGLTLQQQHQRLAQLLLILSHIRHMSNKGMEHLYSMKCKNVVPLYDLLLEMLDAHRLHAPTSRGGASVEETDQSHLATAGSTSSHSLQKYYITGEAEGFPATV

On to `CC1(C)O[C@@H]2C[C@H]3[C@@H]4CCC5=CC(=O)C=C[C@]5(C)[C@H]4[C@@H](O)C[C@]3(C)[C@]2(C(=O)CO)O1`, for which the Potency result in experiment [1], in experiment [2], in experiment [3], in experiment [5], in [6] and in experiment [7] was “inactive” in each case. The Potency result in [8] and in experiment [9] was “inactive” in each case. In experiment [4], the molecule was called inactive.
With `COc1cc2[nH]c(=O)[nH]c(=O)c2cc1OC`, the Potency entry in [1], in experiment [2], in experiment [3], in [5], in experiment [6] and in [7] was “inactive” in each case. Further, the Potency entry in experiment [8] and in experiment [9] was “inactive” in each case. Besides, the result in experiment [4] was inactive.
`C1COCO1`: the Potency entry in experiment [1], in experiment [2], in [3], in [5], in experiment [6] and in [7] was “inactive” each time. The Potency result in [8] is “inactive”.
Turning to `COC(=O)[C@@H]1CC2=CC(=O)CC[C@]2(C)[C@@]23O[C@@H]2C[C@@]2(C)[C@@H](CC[C@@]24CCC(=O)O4)[C@H]13`, the Potency result in experiment [1], in experiment [2], in [3], in experiment [5], in experiment [6] and in [7] was “inactive” each time. For the same molecule, the Potency entry in [8] and in experiment [9] was “inactive” throughout. Besides, the call in experiment [4] was inactive.
Take `CC(=O)Oc1ccc(C(=C2CCCCC2)c2ccc(OC(C)=O)cc2)cc1`: the Potency result in experiment [1], in experiment [2], in experiment [3], in experiment [5], in experiment [6] and in experiment [7] was “inactive” each time. Further, the Potency entry in [8] and in experiment [9] was “inactive” each time. For the same molecule, the molecule was classed as inactive in experiment [4].
Consider `CCCCCCCCSCCO`, for which the Potency result in [1], in [2], in [10], in experiment [5], in experiment [6] and in experiment [7] was “inactive” each time. In addition, the Potency result in experiment [8] and in experiment [9] was “inactive” each time.
Regarding `NCC1CCCC(CN)C1` (stereo not drawn), the Potency result in experiment [1], in experiment [2], in experiment [10], in experiment [5], in experiment [6] and in experiment [7] was “inactive” each time. Besides, the Potency result in experiment [8] and in experiment [9] was “inactive” throughout.
`C[Si]1(C)O[Si](C)(C)O[Si](C)(C)O1`: the Potency result in experiment [1], in [2], in experiment [10], in [5], in experiment [6] and in experiment [8] was “inactive” in each case.
With `CCOC(=O)c1ccccc1C`, the Potency entry in experiment [1], in experiment [2], in experiment [3], in experiment [5], in [6] and in experiment [7] was “inactive” throughout. In [8], the Potency entry is “inactive”.
As for `CC1=C(C=O)C(C)(C)CCC1`, the Potency result in [1], in experiment [2], in [3], in experiment [5], in [6] and in experiment [7] was “inactive” each time. In experiment [8], the Potency entry was “inactive”.
As for `O=C1OCCN1/N=C/c1ccc([N+](=O)[O-])o1`, the Potency result in experiment [1], in [2], in [3], in [5], in [6] and in experiment [7] was “inactive” in each case. For the same molecule, the Potency result in experiment [8] and in [9] was “inactive” each time. The molecule was classed as inactive in experiment [4].
On to `CC(CCc1ccc2c(c1)OCO2)NN` (stereo not drawn), for which the Potency entry in experiment [1], in [2], in [3], in experiment [5], in [6] and in experiment [7] was “inactive” each time. Moreover, the Potency entry in [8] and in [9] was “inactive” in each case. Further, the molecule was called inactive in experiment [4].
In the case of `CC(=O)CC(c1ccc([N+](=O)[O-])cc1)c1c(O)c2ccccc2oc1=O` (stereo not drawn), the Potency entry in [1], in experiment [2], in [3], in [5], in experiment [6] and in experiment [8] was “inactive” throughout. In experiment [9], the Potency entry is “inactive”. In [4], the call was inactive.
Turning to `CC1=NN(c2ccc(C(=O)O)cc2)C(=O)C1`, the Potency entry in experiment [1], in experiment [2], in [10], in [5], in experiment [6] and in experiment [7] was “inactive” in each case. For the same molecule, the Potency result in [8] and in [9] was “inactive” in each case.
Turning to `O=C(O)c1cccc(O)c1`, the Potency result in [1], in experiment [2], in experiment [3], in experiment [5], in experiment [6] and in [7] was “inactive” in each case. The Potency entry in [8] was “inactive”.
As to `O=C(NCCCN1CCOCC1)c1ccc(Cl)cc1`, the Potency entry in experiment [1], in experiment [2], in experiment [3], in [5], in experiment [6] and in experiment [7] was “inactive” each time. For the same molecule, the Potency result in [8] and in [9] was “inactive” in each case. In addition, the molecule was classed as inactive in [4].
`CC1CN(c2cc3c(cc2F)c(=O)c(C(=O)O)cn3-c2ccc(F)cc2F)CCN1` (stereo not drawn): the results for the activity change, negative = cytotoxicity in [1] and in experiment [6] were 6.15% [at 8.39 µM] (inactive) and -1.14% [at 8.39 µM] (inactive), respectively. Besides, the viability change, negative = cytotoxic in [2] was 6.65% [at 8.39 µM] (inactive); in [7] it was -8.68% [at 8.39 µM] (inactive); in experiment [8] it was 5.63% [at 8.39 µM] (inactive). The results for the activity change, negative = inhibition in experiment [3] and in [5] were -1% [at 8.39 µM] (inactive) and -3.12% [at 8.39 µM] (inactive), respectively. Besides, the call in experiment [4] was inactive. For the same molecule, the activity change in experiment [9] was 0.373% [at 8.39 µM, stronger effect = higher value] (inactive).
With `Cc1ccnc2ccccc12`, the Potency entry in experiment [1], in [2], in [3], in experiment [5], in experiment [6] and in experiment [7] was “inactive” each time.
Consider `CCCCCCCCCCOS(=O)(=O)O`, for which the Potency result in experiment [1], in [2], in [3], in [5], in experiment [6] and in experiment [7] was “inactive” throughout. The Potency entry in [8] is “inactive”.
With `Cc1oncc1C(=O)Nc1ccc(C(F)(F)F)cc1`, the Potency result in [1], in experiment [2], in [3] and in [6] was “inactive” in each case. Moreover, in experiment [4], the call was inactive. The Potency in experiment [5] was 2.43 µM (active) and 1.88 µM (active); in experiment [8], 61.1 µM (active) and inactive; in experiment [9] it was 15.4 µM (active) and 9.44 µM (active).
On to `COc1ccc([C@@H]2Sc3ccccc3NC(=O)[C@@H]2O)cc1`, for which the Potency result in experiment [1], in experiment [2], in experiment [10], in experiment [5], in experiment [6] and in experiment [7] was “inactive” throughout. Besides, the Potency result in experiment [8] and in [9] was “inactive” in each case.
For the molecule `CC(=O)OCC(=O)[C@@]12OC(C)(C)O[C@@H]1C[C@H]1[C@@H]3C[C@H](F)C4=CC(=O)C=C[C@]4(C)[C@@]3(F)[C@@H](O)C[C@@]12C`, the Potency entry in [1], in experiment [2], in experiment [3], in [5], in experiment [6] and in experiment [7] was “inactive” each time. Moreover, in experiment [8], the Potency result was “inactive”. For the same molecule, in experiment [4], the molecule was called inactive.
For the molecule `CCOC(=O)[C@@H](C)Oc1ccc(Oc2nc3ccc(Cl)cc3o2)cc1`, the Potency entry in experiment [1], in experiment [2], in experiment [10], in experiment [6], in [7] and in experiment [8] was “inactive” throughout. Further, in experiment [9], the Potency entry is “inactive”.
Turning to `CCC1(C)CC(=O)NC1=O` (stereo not drawn), the Potency result in experiment [1], in [2], in [3], in experiment [5], in experiment [6] and in [7] was “inactive” in each case. The Potency result in [8] is “inactive”. In experiment [4], the molecule was called inactive.
For the molecule `CCn1cc(C(=O)O)c(=O)c2cc(F)c(N3CCNCC3)nc21`, the Potency entry in experiment [1], in [2], in experiment [3], in experiment [5], in experiment [6] and in experiment [7] was “inactive” throughout. The Potency result in experiment [8] was “inactive”. Also, the outcome in experiment [4] was inactive.
